Values joined by “and” are separate entries in the source; they are usually repeats but may differ in a detail not shown here. Equal entries are not always repeated. Records with an inconclusive call do not appear. Entries that show only a call come without a potency. Active and inactive are the calls of the source. Calls come from the whole dose curve.
Assay: qHTS assay for small molecule agonists of the p53 signaling pathway (AID 651631); note: nearly all actives have a fitted effect of over 15% in size
Settings: HCT-116 p53RE-bla reporter, beta-lactamase FRET ratio, 16 h; series mostly up to 73.3 µM; activation: at the top concentration
Excerpt: U.S. Tox21 Program National Center for Advancing Translational Sciences [NCATS] NIH Chemical Genomics Center [NCGC] U.S. Environmental Protection Agency [EPA] National Institutes of Environmental Health Sciences [NIEHS] National Toxicology Program [NTP] U.S. Food and Drug Administration [FDA] Tox21 Assay Overview: p53, a tumor suppressor protein, is activated following cellular insult, including DNA damage and other cellular stresses. The activation of p53 regulates cell fate by inducing DNA repair, cell cycle arrest, apoptosis, or cellular senescence. The activation of p53, therefore, is a good indicator of DNA damage and other cellular stresses. The CellSensor p53RE-bla HCT-116 cell line (Invitrogen) contains a stably integrated beta-lactamase reporter gene under control of the p53 response elements. The activation of the reporter gene under culture conditions can be detected by fluorescence intensity. This cell line was used to screen the Tox21 compound library in a 1536-well plate format and to identify agonists that activate the p53 signaling pathway.
Tox21 Assay Protocol Summary: The p53RE-bla cells were dispensed at 4,000 cells/5 ul/well in 1536-well black wall/clear bottom plates using a Multidrop dispenser. After the assay plates were incubated at a 37 C/5% CO2 incubator for 5 hours, 23 nL of compounds dissolved in DMSO, positive controls or DMSO only was transferred to the assay plate by a pin tool. The plates were incubated at 37 C for 16 hours. After 1 uL of LiveBLAzerTM B/G FRET substrate was added using a Flying Reagent Dispenser, the plates were incubated at room temperature for 2 hours, and fluorescence intensity was measured by an Envision plate reader.
In the case of `Cc1ccc([N+](=O)[O-])cc1N`, the “activation” value is reported as 0.669% (inactive). For `CN1CCCC1=O`, the “activation” value was 2.13% [at 95.1 µM] (inactive). With `N#CCC(=O)O` the Potency was “inactive”. For `COc1ccccc1[N+](=O)[O-]`, the “activation” value was -2.29% (inactive). With `Cc1ncc(CO)c(CO)c1O` the Potency was “inactive”. With `CCCOC(=O)NCCCN(C)C` the “activation” value was 0.403% (inactive). For `CC(C)(CO)CO`, the Potency was “inactive”. For `CCOC(=O)c1ccc(O)cc1`, the Potency was “inactive”. For `O=C(Cl)c1ccc(C(=O)Cl)cc1`, the Potency was “inactive”. In the case of `CC(=O)C(C)C`, the Potency is reported as “inactive”. With `OC1CCCCC1` the Potency was “inactive”. In the case of `NCCNCCNCCN`, the Potency is reported as “inactive”. With `O=C(O)C1=NN(c2ccc(S(=O)(=O)O)cc2)C(=O)C1` the “activation” value was -2.83% (inactive). In the case of `COC(=O)CCCCC(=O)OC`, the Potency is reported as “inactive”. For `c1cnc2c(c1)ccc1cccnc12`, the Potency was 30.9 µM (active) and 24.3 µM (active). With `O=C(c1ccccc1)c1ccc(O)c(O)c1O` the Potency was “inactive”. With `N[C@@H](Cc1cc(I)c(Oc2ccc(O)c(I)c2)c(I)c1)C(=O)O` the “activation” value was -2.14% (inactive). In the case of `OC[C@H]1O[C@@H](Oc2ccc(O)cc2)[C@H](O)[C@@H](O)[C@@H]1O`, the “activation” value is reported as -1.04% (inactive). In the case of `CCOC(=O)CC(=O)OCC`, the Potency is reported as “inactive”. In the case of `COC(=O)/C=C\C(=O)OC`, the “activation” value is reported as -3.86% (inactive). With `CCCCCCCC(=O)O` the Potency was “inactive”. For `OCC(O)CS` (stereo not given), the Potency was “inactive”. For `CC(O)CNCC(C)O` (stereo not given), the Potency was “inactive”. With `Brc1ccc(Oc2ccc(Br)cc2)cc1` the “activation” value was -1.36% (inactive). With `COc1ccc2cc3[n+](cc2c1OC)CCc1cc2c(cc1-3)OCO2` the Potency was 61.6 µM (active). In the case of `CC/C(C)=N/O`, the “activation” value is reported as -1.43% (inactive). In the case of `Cc1nnc(NS(=O)(=O)c2ccc(N)cc2)s1`, the Potency is reported as “inactive”. For `O=C1O[C@H]([C@H](O)CO)C(O)=C1O`, the Potency was “inactive”. In the case of `Cc1ccc(C(C)C)cc1`, the Potency is reported as “inactive”. In the case of `CCCCCNCCCCC`, the Potency is reported as “inactive”. In the case of `O=C(NCC1CCCCN1)c1cc(OCC(F)(F)F)ccc1OCC(F)(F)F` (stereo not given), the “activation” value is reported as -2.17% (inactive). In the case of `CCCCC(CC)COC(=O)c1ccc(C(=O)OCC(CC)CCCC)cc1` (stereo not given), the “activation” value is reported as -4.08% (inactive). In the case of `CCCCCCCCO`, the Potency is reported as “inactive”. For `NC(N)=S`, the Potency was “inactive”. For `CCCCCCC(=O)O`, the Potency was “inactive”. For `CC1(C)C(=O)N(Cl)C(=O)N1Cl`, the “activation” value was -2.49% (inactive). In the case of `CC(C)=CCC/C(C)=C/C=O`, the Potency is reported as “inactive”. For `COc1ccc([C@@H]2CC(=O)c3c(O)cc(O[C@@H]4O[C@H](CO[C@@H]5O[C@@H](C)[C@H](O)[C@@H](O)[C@H]5O)[C@@H](O)[C@H](O)[C@H]4O)cc3O2)cc1OC`, the Potency was “inactive”. For `Cc1ccc(Cl)cc1`, the Potency was “inactive”. With `NC(=O)NC(N)=O` the Potency was “inactive”.
Potency is the fitted concentration of half-maximal effect.
